High-throughput results (PubChem BioAssay)
PfGluPho inh = PfG6PD (Plasmodium falciparum) enzyme inhibition; 0.78% of 350,000 active; inhibition, % at 20 µM; AID 504690; PfGluPho enzyme, NADPH resazurin-diaphorase fluorescence;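 active = inhibition reaching at least a set limit at 20 µM in the primary screen, cut at about 59% in these data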;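 note: 0% = DMSO wells with substrate and 100% = DMSO wells lacking glucose-6-phosphate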
CRFBP-R2 agonist = CRF-BP/CRF-R2 complex agonism; HEK293 CRF-R2/CRF-BP, calcium dye fluorescence (FLIPR); percent of saturating CRF peptide response; activation, % at 13.2 µM; 0.46% of 350,000 active; AID 588473;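 active = activation of at least 50%, plus an integration ratio under a set limit after plate pattern correction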;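 note: plate controls were neutral control wells without compound for no effect and CRF at EC100 for full effect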
aDG glyco up = alpha-DG glycosylation activation; Pro5-aDG cells, alpha-DG glycosylation AlphaScreen (IIH6); 0% Pro5, 100% B10-LARGE cell signal; activation, % at 10 µM; 0.22% of 360,000 active; AID 624168;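 active = activation of at least 8% versus controls, or a plate z-score of at least 8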;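 note: Pro5 are CHO cells carrying HIG-tagged alpha-DG that lacks glycosylation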
H9c2 protect = modulators protecting cardiomyocytes from myocardial damage. H9c2 cardiomyocytes, H2O2 injury protection, ATPLite, 2 h. protection from H2O2 cell death, % at 20 µM. 0.63% of 360,000 active. AID 588492;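 active = compounds giving at least 50% protection of heart cells from peroxide-induced death in the single-dose screen, raw or plate-pattern-corrected value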;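 note: 0% = DMSO wells with peroxide and 100% = DMSO wells without peroxide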
FAS TE block = FAS thioesterase (human) inhibition; recombinant FAS-TE, OMFH fluorogenic substrate, fluorescence endpoint; inhibition, % at 15 µM; 0.67% of 360,000 active; P49327;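 active = compounds whose normalised, plate-corrected inhibition of enzyme fluorescence in the single-dose primary screen is 50% or more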;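 note: 0% = DMSO with enzyme and 100% = substrate without enzyme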
CRFR2-BP antag = CRF-BP/CRF-R2 complex antagonism; 0.59% of 350,000 active; inhibition, % at 11.8 µM; HEK293 CRF-R2/CRF-BP, CRF-induced calcium fluorescence; AID 588475;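 active = inhibition of the ligand-induced calcium signal above about 50% at the single tested concentration, limit read from the data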
* = called active by the depositor; nt = no result given. A selection: hits, their analogues and other compounds. The true share with any hit is near 3.2%.

SMILES | PfGluPho inh | CRFBP-R2 agonist | aDG glyco up | H9c2 protect | FAS TE block | CRFR2-BP antag
Cc1c(Cl)cccc1NC(=O)CCC(=O)NNC(=O)c1ccccc1Cl | -20 | -1 | 0 | 5 | -4 | 10
Cc1cc(C)n2nc(-c3ccc(Br)cc3)cc2n1 | 42 | -1 | 0 | -6 | 10 | 1
O=c1oc2cc(O)c(Cl)cc2c2ccccc12 | -23 | 1 | 0 | 2 | -9 | 13
Cc1cc(NS(=O)(=O)c2ccccc2)c(C)c(Cl)c1O | 19 | 6 | 16* | -9 | -7 | -26
Cc1ccc(-c2[nH]ncc2/C=N/n2c(COc3ccccc3C)nc3ccccc3c2=O)cc1 | -20 | 3 | -1 | 14 | -23 | 3
COc1ccc(-c2cccc(NS(=O)(=O)c3cc([N+](=O)[O-])c(C)c([N+](=O)[O-])c3)c2)nn1 | -22 | 0 | 0 | -3 | 29 | 6
Cc1ccccc1NC1=C/C(=N\S(=O)(=O)c2cccs2)c2ccccc2C1=O | 99* | -1 | -1 | -17 | 32 | -3
O=c1[nH]c(NCc2ccccc2)nc2c1CCCC2 | -15 | -2 | 0 | 53* | -5 | 0
O=C1OCCN1N=Cc1ccco1 | -2 | 0 | 0 | 1 | -7 | -4
COc1cc(NC(=O)COc2cc3oc(=O)cc(C)c3cc2Cl)cc(OC)c1OC | -7 | -3 | 2 | -12 | -7 | -5
CCN(CC)CCOC(=O)c1ccc(NC(=O)CSc2nnc(-c3cccs3)n2CC)cc1 | 23 | -1 | 0 | -1 | -10 | 0
CC(=O)Oc1ccc2cc(-c3cccnc3)c(=O)oc2c1 | 9 | 0 | 0 | 6 | -6 | 79*
COC(=O)/C=C1/S/C(=N/NC(=O)c2ccc(Cl)cc2Cl)NC1=O | 3 | -2 | 0 | 8 | -3 | 51*
Cc1cc(C(=O)CCl)c(C)n1-c1c(C)n(C)n(-c2ccccc2)c1=O | -9 | 6 | 2 | -1 | -8 | -16
Oc1cc2ccccc2cc1-c1n[nH]c(=S)o1 | -2 | -2 | 0 | 16 | 2 | 61*
O=c1c(N=Nc2ccc(O)cc2)c(-c2ccccc2)[nH]n1-c1ccc([N+](=O)[O-])cc1 | 6 | -3 | 0 | -2 | 5 | 15
COc1ccc(C(=O)c2sc3nc(C)cc(-c4cccs4)c3c2N)cc1 | 15 | 67* | 1 | -5 | 8 | -70
O=C(CCc1ccccc1)NCC(=O)N/N=C/c1ccc(O)cc1O | -27 | -3 | 0 | 53* | -4 | -7
Cc1cccn2c(=O)c3cc(C(=O)NC4CCCC4)sc3nc12 | 7 | -1 | 0 | 9 | 8 | 13
CC1CCN(CCCNC(=O)c2n[nH]c(=O)c3ccccc23)CC1 | -10 | 2 | 0 | 72* | -15 | -3
CCNC(=O)N(C)c1c(CC)nc2ccc(C(=O)N3CCN(C(=O)c4ccco4)CC3)cn12 | nt | nt | 0 | 3 | -7 | nt
COc1ccc(OC)c(CNc2ccc([N+](=O)[O-])cc2C)c1 | 6 | 0 | 0 | -6 | 28 | 19
Cn1c(SCC(=O)NC2CCCC2)nnc1-c1ccccn1 | -5 | -2 | 0 | 3 | -4 | 4
O=C(Nc1ccc(Cl)cn1)c1cccc(S(=O)(=O)N2CCCC2)c1 | -5 | 0 | 0 | -7 | 4 | 58*
COc1cccc(CNc2ccc([N+](=O)[O-])cc2C)c1 | 11 | -3 | 0 | -19 | 28 | 58*
SMILES | PfGluPho inh | CRFBP-R2 agonist | aDG glyco up | H9c2 protect | FAS TE block | CRFR2-BP antag
COC(=O)c1cn(NC(=O)c2ccc(F)cc2)c(=O)c2ccccc12 | -33 | 0 | 0 | 4 | 0 | 105*
Cc1cccc(C(C)C)c1NC(=O)CN1C(=O)NC2(CCc3ccccc32)C1=O (stereo unspecified) | -5 | -1 | 0 | 2 | -2 | 3
Oc1c(Br)cccc1/C=N/c1ncn[nH]1 | 1 | -2 | 0 | 67* | -3 | -59
N/C(=N\OC(=O)COc1ccc(Cl)cc1Cl)c1ccccn1 | 2 | -1 | 1 | -20 | 1 | -1
Cc1cc(C(=O)CN2C(=O)NC(c3ccccc3)(c3ccccc3)C2=O)c(C)n1Cc1ccccc1 | -14 | 1 | 0 | 0 | 4 | -27
CC(OC(=O)c1cccc(N(C)C)c1)C(=O)N1CCc2ccccc2C1 (stereo unspecified) | 19 | -1 | 0 | -4 | 1 | 10
Oc1c(Br)cc(Br)cc1C=NCc1ccc(F)cc1 | 7 | 14 | 0 | 60* | 0 | 8
CSc1ccccc1NC(=O)c1ccccc1 | -8 | 0 | 0 | 4 | -8 | -3
COc1cc(OC)cc(-c2oc3cccnc3c2C#CCCO)c1 | 6 | -1 | 0 | 56* | -1 | -7
Cc1ccc(C2CC(c3cccs3)=NN2C(=O)CSc2nc(=O)n3ccc(C)cc3n2)cc1 (stereo unspecified) | nt | nt | 0 | 4 | 46 | nt
Cc1c(S(=O)(=O)Nc2ccc(Oc3ccccc3)cc2)c(=O)n(C)c(=O)n1C | 5 | -1 | 0 | -3 | 13 | -8
CC(C(=O)NCCN1C(=O)S/C(=C\c2cccnc2)C1=O)N1C(=O)c2ccccc2C1=O (stereo unspecified) | -8 | -2 | 0 | 5 | 4 | -15
O=c1[nH]c2cccnc2c2ccsc12 | -24 | -1 | 0 | 58* | 0 | 5
COc1cc(NC(=O)c2c(OC)cccc2OC)ccc1NC(=O)c1cc2ccccc2o1 | -10 | 0 | 0 | 54* | 15 | 2
Cc1cccc(CSC(Nc2ccc(F)cc2)=C(C#N)C#N)c1 | -23 | 73* | 1 | -14 | 12 | 67*
COc1cc2cc(NC(C)=O)cc(NCc3ccccc3)c2cc1OC | 49 | -1 | 0 | -10 | 0 | 0
CCCNc1ccc(C(=O)OCC)cc1[N+](=O)[O-] | -12 | -8 | 0 | -14 | 20 | 61*
CC(=O)Oc1cc(C(=O)OCC(=O)NC23CC4CC(CC(C4)C2)C3)cc(OC(C)=O)c1OC(C)=O | 1 | 0 | 0 | 84* | -4 | 0
Cc1ccc([C@H]2N[C@]3(CCCN(Cc4ccc(Br)cc4)C3=O)[C@H]3C(=O)N(C)C(=O)[C@@H]23)cc1 | -12 | 0 | 1 | -4 | -6 | 8
CCOC(=O)[C@@H]1[C@H]2COc3ccccc3[C@H]2N2C(=O)N(c3ccc(C(F)(F)F)cc3)C(=O)[C@]12C | 21 | -1 | 0 | -19 | 41 | 2
